Source: ChEMBL document CHEMBL2218924, “A broad activity screen in support of a chemogenomic map for kinase signalling research and drug discovery” (Biochem J, 2013)

Key:
[1] = molecular target: T1, Phosphorylase b kinase gamma catalytic chain, liver/testis isoform (Homo sapiens) (UniProt P15735); details: at 1 µM
T1 sequence (whole entry): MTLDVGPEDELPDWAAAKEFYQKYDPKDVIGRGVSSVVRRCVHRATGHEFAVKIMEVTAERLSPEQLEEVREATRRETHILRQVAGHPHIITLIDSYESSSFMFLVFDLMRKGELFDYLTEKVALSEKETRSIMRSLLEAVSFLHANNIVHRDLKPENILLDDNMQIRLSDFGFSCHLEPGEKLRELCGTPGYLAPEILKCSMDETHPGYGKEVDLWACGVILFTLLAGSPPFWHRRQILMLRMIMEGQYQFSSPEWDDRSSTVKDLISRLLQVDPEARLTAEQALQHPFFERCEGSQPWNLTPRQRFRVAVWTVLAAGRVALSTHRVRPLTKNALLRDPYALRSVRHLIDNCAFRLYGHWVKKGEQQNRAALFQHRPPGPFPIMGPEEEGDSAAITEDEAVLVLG

[2] = molecular target: T1, Phosphorylase b kinase gamma catalytic chain, liver/testis isoform (Homo sapiens); details: at 10 µM
[3] = molecular target: Serine/threonine-protein kinase pim-1 (Homo sapiens) (UniProt P11309); details: at 1 µM
Chain of Serine/threonine-protein kinase pim-1 (Homo sapiens) (P11309 whole entry, looked up): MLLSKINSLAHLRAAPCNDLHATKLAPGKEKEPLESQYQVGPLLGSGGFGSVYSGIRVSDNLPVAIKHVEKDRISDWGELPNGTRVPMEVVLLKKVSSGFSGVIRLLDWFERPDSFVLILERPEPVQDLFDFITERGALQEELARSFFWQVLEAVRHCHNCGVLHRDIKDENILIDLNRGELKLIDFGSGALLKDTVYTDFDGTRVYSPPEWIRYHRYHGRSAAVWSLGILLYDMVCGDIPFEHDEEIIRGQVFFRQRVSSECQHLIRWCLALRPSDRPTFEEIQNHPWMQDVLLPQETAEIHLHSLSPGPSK

[4] = molecular target: Serine/threonine-protein kinase pim-1 (Homo sapiens) (UniProt P11309); details: at 10 µM
[5] = molecular target: Serine/threonine-protein kinase pim-2 (Homo sapiens) (UniProt Q9P1W9); details: at 1 µM
Chain of Serine/threonine-protein kinase pim-2 (Homo sapiens) (Q9P1W9 whole entry, looked up): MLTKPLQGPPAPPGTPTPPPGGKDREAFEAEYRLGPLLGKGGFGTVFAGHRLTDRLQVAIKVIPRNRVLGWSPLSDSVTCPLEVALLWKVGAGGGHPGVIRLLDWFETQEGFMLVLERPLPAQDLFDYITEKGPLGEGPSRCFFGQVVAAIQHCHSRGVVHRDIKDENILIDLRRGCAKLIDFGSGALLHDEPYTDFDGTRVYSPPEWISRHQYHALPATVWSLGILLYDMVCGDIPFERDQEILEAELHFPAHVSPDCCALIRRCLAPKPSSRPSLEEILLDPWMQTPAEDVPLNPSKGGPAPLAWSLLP

[6] = molecular target: Serine/threonine-protein kinase pim-2 (Homo sapiens) (UniProt Q9P1W9); details: at 10 µM
[7] = molecular target: Serine/threonine-protein kinase pim-3 (Homo sapiens) (UniProt Q86V86); details: at 1 µM
[8] = molecular target: Serine/threonine-protein kinase pim-3 (Homo sapiens) (UniProt Q86V86); details: at 10 µM
[9] = molecular target: Serine/threonine-protein kinase PLK1 (Homo sapiens) (UniProt P53350); details: at 1 µM
Chain of Serine/threonine-protein kinase PLK1 (Homo sapiens) (P53350 whole entry): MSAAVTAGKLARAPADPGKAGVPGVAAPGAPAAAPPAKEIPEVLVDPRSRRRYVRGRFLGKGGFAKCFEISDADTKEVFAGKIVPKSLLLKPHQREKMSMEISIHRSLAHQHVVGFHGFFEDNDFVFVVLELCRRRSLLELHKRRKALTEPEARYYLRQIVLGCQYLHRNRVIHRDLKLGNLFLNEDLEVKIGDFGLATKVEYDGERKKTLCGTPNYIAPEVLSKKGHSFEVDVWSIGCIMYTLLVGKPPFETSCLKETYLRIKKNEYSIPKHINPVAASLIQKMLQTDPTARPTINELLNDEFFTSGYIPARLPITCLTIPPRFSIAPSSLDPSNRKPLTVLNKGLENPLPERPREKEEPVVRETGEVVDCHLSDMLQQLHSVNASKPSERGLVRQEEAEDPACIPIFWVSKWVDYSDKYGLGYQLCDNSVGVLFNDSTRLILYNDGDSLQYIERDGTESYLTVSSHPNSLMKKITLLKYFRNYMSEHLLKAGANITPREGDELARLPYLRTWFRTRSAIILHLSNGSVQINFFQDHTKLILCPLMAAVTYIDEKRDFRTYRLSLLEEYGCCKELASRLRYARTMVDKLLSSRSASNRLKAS

[10] = molecular target: Serine/threonine-protein kinase PLK1 (Homo sapiens) (UniProt P53350); details: at 10 µM

Row | Structure (SMILES) | residual activity [1] | residual activity [2] | residual activity [3] | residual activity [4] | residual activity [5] | residual activity [6] | residual activity [7] | residual activity [8] | residual activity [9] | residual activity [10]
1 | CC(C)n1cnc2/c(=N/c3cccc(Cl)c3)nc(NCCO)[nH]c21 | 52% | 33% | 115% | 66% | 137% | 93% | 84% | 71% | 30% | 6%
2 | CNc1cc2c(Nc3cccc(Br)c3)ncnc2cn1 | 104% | 107% | 64% | 42% | 86% | 88% | 96% | 81% | 99% | 94%
3 | CC#CC(=O)Nc1cc2c(Nc3ccc(F)c(Cl)c3)ncnc2cn1 | 92% | 105% | 88% | 101% | 82% | 109% | 91% | 91% | 98% | 81%
4 | Cc1cc2ncc(-c3ccccc3)nc2cc1C | 94% | 101% | 97% | 84% | 126% | – | 100% | 96% | 81% | 75%
5 | Cc1cc(Nc2nc(-c3ccccc3)nc3ccccc23)n[nH]1 | – | 35% | 104% | 57% | 126% | – | – | – | 73% | 40%
6 | Cc1cncc2cccc(S(=O)(=O)N3CCCN(C(=O)CN)C[C@H]3C)c12 | 82% | 49% | 100% | 84% | – | – | 92% | 86% | 90% | 59%
7 | N#C/C(=C(\N)Sc1ccc(N)cc1)c1ccccc1C(F)(F)F | – | 108% | 79% | 83% | 130% | 133% | 87% | 84% | 85% | 90%
8 | COc1ccc(S(=O)(=O)N(CCO)c2ccccc2CN(C)C/C=C/c2ccc(Cl)cc2)cc1 | 116% | 83% | 96% | 73% | 143% | 137% | 86% | 82% | 76% | 72%
9 | Cc1nc(-c2ccccc2)c(-c2ccncc2)o1 | 109% | 95% | 78% | 60% | 121% | 117% | 93% | 99% | 92% | 93%
10 | c1ccc(-c2n[nH]c3c2oc2ccccc23)cc1 | – | – | 85% | 84% | 83% | 123% | 92% | 90% | 85% | 67%
11 | O=c1cc(-c2cccc3c2Sc2ccccc2S3)oc(N2CCOCC2)c1 | 96% | 100% | 93% | 30% | 68% | 29% | 102% | 85% | 95% | 99%
12 | Cc1cccc(-c2[nH]c(C(C)(C)C)nc2-c2ccc3c(c2)OCO3)n1 | – | – | – | – | – | – | 103% | 97% | 80% | 75%
13 | CC(=O)O/N=C1\C(=C2\C(=O)Nc3cc(Br)ccc32)Nc2ccccc21 | 92% | 70% | 92% | 87% | 134% | 67% | 84% | 84% | 79% | 76%
14 | CN(C)CCCn1cc(C2=C(c3c[nH]c4ccccc34)C(=O)NC2=O)c2ccccc21 | 88% | 63% | – | – | 15% | 4% | 22% | 5% | 114% | 84%
15 | Nc1nc(Nc2ccc(S(N)(=O)=O)cc2)nn1C(=S)Nc1c(F)cccc1F | 86% | 31% | 96% | 77% | 125% | – | 95% | 95% | – | –
16 | N#CCCc1ccc2c(c1)-c1[nH]c3ccc([N+](=O)[O-])cc3c1CC(=O)N2 | – | – | – | 69% | 120% | – | – | – | – | –
17 | COc1ccc(C(=O)Nc2sc3c(c2C(N)=O)CCCC3)cc1OC | 78% | 84% | 80% | 97% | 87% | 114% | 92% | 97% | 94% | 75%
18 | O=c1c2ccccc2[nH]c(=S)n1CCN1CCC(=C(c2ccc(F)cc2)c2ccc(F)cc2)CC1 | 103% | 105% | 89% | 105% | 75% | 133% | 98% | 99% | 104% | 68%
19 | O=C(Nc1cccc(Nc2cc(Nc3cccc(C(F)(F)F)c3)ncn2)c1)C1CC1 | 86% | 98% | 112% | – | 88% | 108% | 93% | 102% | 99% | 91%

Row | Structure (SMILES) | residual activity [1] | residual activity [2] | residual activity [3] | residual activity [4] | residual activity [5] | residual activity [6] | residual activity [7] | residual activity [8] | residual activity [9] | residual activity [10]
20 | Cc1ccc(S(=O)(=O)/C=C/C#N)cc1 | 114% | 111% | 97% | 95% | 111% | 103% | 91% | 102% | 92% | 102%
21 | Ic1cccc(CSc2nnc(-c3ccncc3)o2)c1 | 106% | 84% | 104% | 73% | 93% | 86% | 78% | 84% | 72% | 74%
22 | Oc1ccc(-c2nc(-c3ccc(F)cc3)c(-c3ccncc3)[nH]2)cc1 | 107% | 98% | 96% | 91% | 125% | – | 96% | 92% | 94% | 83%
23 | COc1ccc(OC)c2c(=S)c3ccccc3[nH]c12 | 119% | 103% | 97% | 52% | 117% | 77% | 88% | 80% | 80% | 91%
24 | Cn1cc(/C=C2\C(=O)Nc3ccc(S(N)(=O)=O)cc32)c2ccccc21 | 24% | 9% | 76% | 111% | 109% | 97% | 102% | – | 109% | 93%
25 | COc1cc2ncnc(Nc3ccc(NC(=O)c4ccccc4)cc3)c2cc1OC | 101% | – | 88% | 96% | 85% | – | 107% | 99% | 105% | –
26 | c1ccc2c(-c3ccncc3)c[nH]c2c1 | 103% | 86% | 97% | 49% | 97% | – | 91% | 86% | 86% | 65%
27 | COc1cc2ncc(-c3ccccc3)nc2cc1OC | – | – | 81% | 82% | 127% | 144% | 95% | 99% | 88% | 75%
28 | CO[C@@H]1[C@H](N(C)C(=O)c2ccccc2)C[C@H]2O[C@]1(C)n1c3ccccc3c3c4c(c5c6ccccc6n2c5c31)C(=O)NC4 | 44% | 29% | 33% | 16% | 80% | 94% | 93% | 88% | – | 61%
29 | O=C1NC(=O)/C(=C\c2ccc3nccnc3c2)S1 | 90% | 50% | 42% | 10% | 75% | 22% | 61% | 14% | 80% | 64%
30 | Oc1ccc(Nc2nc(-c3ccc(Cl)cc3)cs2)cc1 | 129% | 130% | 77% | 52% | 126% | 82% | 93% | 97% | 97% | 90%
31 | O=C1Nc2cc(Br)ccc2/C1=C1/Nc2ccccc2/C1=N\O | 55% | 24% | 67% | 78% | 106% | 85% | 78% | 81% | 79% | 81%
32 | CCN(CC)CCCCN1c2ccccc2Oc2ccc(Cl)cc21 | 112% | 122% | – | – | 97% | 125% | 92% | 47% | 109% | 76%
33 | O=C1Nc2ccc(Br)cc2/C1=C\c1cc2c([nH]1)CCCC2 | 77% | 78% | – | 105% | 129% | 106% | 105% | 112% | 82% | 80%
34 | Cc1ccc(NC2=CC(=O)c3sc(C)nc3C2=O)cc1 | 114% | 92% | 94% | 85% | 99% | 111% | 91% | 92% | 87% | 89%
35 | CC(=O)c1ccc(N2CCOCC2)cc1O | – | – | 82% | 87% | 91% | 129% | 96% | 91% | 91% | 68%
36 | CCN(CC)C(=O)c1ccc(Nc2nc(OCC3CCCCC3)c3nc[nH]c3n2)cc1 | – | – | 77% | 56% | 143% | – | – | – | 78% | 66%
37 | c1ccc(-c2n[nH]cc2-c2ccnc3ccccc23)nc1 | 95% | 102% | 96% | 85% | – | – | 99% | 100% | 80% | 72%
38 | N#CC(C#N)=C(N)/C(C#N)=C/c1ccc(O)cc1 | – | – | – | – | – | 118% | – | 88% | 79% | 36%
